Assay outcomes from PubChem.
tim23-1 inh: growth inhibitors of tim23-1 mutant yeast, primary screen, luminescence, uHTS; S. cerevisiae tim23-1 growth, BacTiter-Glo luminescence, 24 h; AID 463212, 2010; 330,000 compounds, 1.3% hits; inhibition, % at 20 µM;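 active = growth inhibition of the mutant yeast at or above 50%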;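 also: temperature-sensitive mutant grown at 25 °C; plate controls were DMSO-treated mutant yeast for no effect and medium wells lacking yeast for full effect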
NALP3 yeast inh: NALP3 inflammasome inhibitors in reconstituted yeast, primary screen, luminescence, uHTS | 330,000 compounds, 0.39% hits | inhibition, % at 10 µM | AID 2825, 2010 | Yeast reconstituted NLRP3/ASC/caspase-1, beta-gal luminescence, 24 h;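 active = inhibition of 50% or more; inactive = inhibition below 50%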;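 also: plate controls were induced DMSO wells for no effect and uninduced yeast grown without galactose for full effect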
TIM10 inh: growth inhibitors of isogenic TIM10 control yeast, primary screen, counter-screen for tim10-1 yeast inhibitor project, luminescence, uHTS. 330,000 compounds, 1.4% hits. S. cerevisiae TIM10 strain growth, BacTiter-Glo luminescence, 24 h. AID 463195, 2010. inhibition, % at 10 µM;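 active = inhibition of 40% or more at the single tested concentration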;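 also: wild-type TIM10 isogenic control strain grown at permissive 25 °C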
tim10-1 inh: growth inhibitors of tim10-1 mutant yeast, primary screen, luminescence, uHTS. 330,000 compounds, 2.2% hits. S. cerevisiae tim10-1 ts strain growth, BacTiter-Glo, 24 h. inhibition, % at 20 µM;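 active = inhibition of at least 40%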;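 also: mutant grown at 25 °C; 0% = DMSO wells with yeast and 100% = wells holding no yeast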
NALP1 yeast inh: NALP1 inflammasome inhibitors in reconstituted yeast, colorimetric, S. cerevisiae, triplicate retest; S. cerevisiae NALP1/ASC/caspase-1 growth, X-gal OD620, 72 h; inhibition, % at 10 µM; 280,000 compounds, 0.61% hits; AID 2071, 2009; in the data active = inhibition mostly above about 24%, no sharp cut-off; inactive = mostly below about 32%
tim23-1 confirm: tim23-1 mutant yeast growth inhibitors, confirmation, luminescence, single concentration. inhibition, % at 20 µM. shares compounds with tim23-1 inh. S. cerevisiae tim23-1 growth, BacTiter-Glo luminescence, 24 h. 4,400 compounds, 83% hits;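 active = inhibition above about 39% in either of two replicate wells at 20 µM, limit read from the data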;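 also: temperature-sensitive tim23-1 mutant grown at 25 °C; 0% = DMSO wells with yeast and 100% = medium wells without yeast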
Numbers without * were called inactive; x = no result given. Sampled rows, rich in hits. Any-hit rate of the full collection: about 4%.

SMILES | tim23-1 inh | NALP3 yeast inh | TIM10 inh | tim10-1 inh | NALP1 yeast inh | tim23-1 confirm
O=C(NC(=S)NCc1ccccc1)C1CCCCC1 | 54.8* | 41.6 | 13.1 | 20.2 | 14.5 | 26.2
Oc1ccc(-c2nccc(-c3cccs3)n2)cc1 | 56.7* | 15.4 | 20.4 | 8.0 | 4.7 | 57.5*
Cc1cccc(COCC(CC(C)C)N2CCN(C(=O)c3ccc(C(F)(F)F)cc3)CCC2=O)c1 (centres undefined) | 20.3 | 9.0 | 15.6 | 7.1 | 15.7 | x
CC1C(=O)N2CCCc3cc(NC(=O)C(=O)NCc4cccnc4)cc1c32 (centres undefined) | -6.4 | 20.3 | 5.6 | -16.2 | x | x
COc1cccc(N=Nc2ccc(O)c3ncccc23)c1 | 61.5* | 37.9 | 38.2 | -23.2 | 5.1 | 55.8*
COc1ccc(C)cc1S(=O)(=O)N1CCC(C(=O)NC2CCCC2)CC1 | 2.6 | 12.5 | 8.1 | -5.7 | 10.6 | x
Cc1cccc(-n2ncc3c(NCc4cccnc4)ncnc32)c1 | -14.0 | 21.2 | 4.1 | -3.1 | 8.3 | x
O=S(=O)(Nc1cccc2ccccc12)c1cccs1 | 23.5 | -16.8 | 23.2 | 29.0 | -2.6 | x
O=C(NCCN1CCOCC1)c1cccc(S(=O)(=O)Nc2ccc(Br)cc2)c1 | 12.5 | -0.1 | -0.1 | 11.5 | x | x
CCn1c(SCC(=O)Nc2ccc3c(c2)OCO3)nnc1C(C)C | 5.9 | 16.9 | 4.1 | -10.9 | 16.1 | x
CCC1Nc2ncnc(N3CCCCC3)c2N(Cc2ccc(Cl)cc2)C1=O (centres undefined) | 45.9 | 15.5 | 18.7 | 15.2 | x | x
CC(C)(C)c1ccc(OC(=O)c2ccc(-n3cncn3)nc2)cc1 | -1.2 | 5.9 | -21.9 | 11.8 | 9.6 | x
Cc1[nH]n(-c2ccc([N+](=O)[O-])cc2)c(=O)c1C=NCC1CCCO1 (centres undefined) | 9.1 | 5.2 | 9.9 | 15.4 | -1.5 | x
O=C1CN(c2ccc(F)cc2)C(=S)N1c1ccccc1 | 56.9* | 19.8 | 6.7 | 25.9 | -0.2 | -15.5
Cc1cccc(C(=O)O/N=C(\c2ccccc2)c2cccnc2)c1 | 9.9 | 25.1 | 16.7 | 37.1 | 34.5 | x
COC(=O)[C@]1(C)CCC[C@@]2(C)C3CC[C@@]4(C)C[C@]3(CCC21)CC4=NO (some centres undefined) | 51.8* | 26.3 | 23.6 | 18.5 | x | 46.1*
CCCc1cc(=O)oc2cc(C)c(CN3CCCC3)c(O)c12 | 58.7* | 15.3 | 32.6 | 15.6 | 5.5 | 58.0*
Cc1ccc2c(c1)COc1c3ccc(C(=O)O)cc3nn1-2 | 8.5 | -3.5 | 2.4 | -7.4 | 21.0 | x
N#Cc1nc(-c2cccs2)oc1NCc1ccc(Cl)cc1 | 50.5* | 43.6 | 23.4 | 24.3 | 20.0 | 55.2*
CCOc1ccccc1NC(=S)NC(=O)c1ccco1 | 54.1* | -18.6 | 26.5 | 37.8 | 17.8 | 35.2
c1ccc(CC(Nc2ccccn2)c2ccccc2)cc1 (centres undefined) | 52.0* | 19.6 | 38.4 | 35.4 | -2.5 | 41.0*
Cc1ccc(-c2csc3ncn(CC(=O)NCC(c4ccco4)N4CCCC4)c(=O)c23)cc1 (centres undefined) | -10.6 | 10.3 | -0.1 | -1.5 | x | x
O=C1OC(c2ccccc2)=NC12CC2c1ccc(Cl)cc1 (centres undefined) | 56.3* | 24.7 | 29.6 | -4.8 | 5.8 | -69.2
CCOC(=O)C1CCN(C(=O)Cc2c(C(=O)O)n(C)c3ccccc23)CC1 | 77.2* | -8.7 | -2.9 | 12.4 | 37.2 | 1.4
CCCNC(=O)N1CCN(S(C)(=O)=O)CC1 | -0.4 | 8.3 | 8.4 | 2.3 | 13.9 | x
SMILES | tim23-1 inh | NALP3 yeast inh | TIM10 inh | tim10-1 inh | NALP1 yeast inh | tim23-1 confirm
CN(C)c1nc(N)c([N+](=O)[O-])c(N2CCCCCC2)n1 | 54.3* | 20.6 | 8.5 | 33.1 | 17.6 | 39.0*
O=C(O)Cc1ccc(NS(=O)(=O)c2ccc3ccccc3c2)cc1 | 3.6 | 4.7 | -2.9 | 15.2 | 19.0 | x
Cc1ccc(CSc2nnc(-c3cccc(S(=O)(=O)N4CCOCC4)c3)n2CC(C)C)cc1 | 28.3 | 0.4 | 19.5 | 17.3 | 30.5 | x
CC(C)(C)c1csc(NC(=O)c2ccc(Br)o2)n1 | 53.2* | 22.3 | 23.5 | 30.2 | 24.5 | 48.2*
CC[C@@]1(C(=O)OC)N[C@H](CN(C)C(=O)c2ccc(C)cc2)[C@@H]2C(=O)N(Cc3ccccc3)C(=O)[C@@H]21 | 9.2 | 9.4 | 7.2 | 12.9 | x | x
CC1=C(C(=O)OC(C)C)C(c2ccccc2)NC(=S)N1C (centres undefined) | 13.9 | -0.5 | 6.6 | 0.5 | 13.5 | x
COc1ccc(S(=O)(=O)N2CCOC23CCN(S(=O)(=O)c2cc(F)ccc2F)CC3)cc1 | 53.3* | 34.5 | -5.0 | 34.7 | x | 38.2
COc1ccc(CCNc2oc(-c3ccccc3OC)nc2C#N)cc1OC | 32.6 | 16.8 | 1.1 | 0.5 | 39.9 | x
NC(=O)CC(NC(=O)Cc1ccc(Br)cc1)c1ccc(N2CCc3ccccc3C2)c([N+](=O)[O-])c1 (centres undefined) | -9.1 | 12.9 | -14.3 | 8.4 | 30.1 | x
COc1ccc(-c2nc3ccccn3c2CN2CCN(c3ccccc3F)CC2)cc1 | 54.8* | 24.9 | 28.2 | 32.8 | 1.3 | 39.9*
COc1ccc(-c2cc(C3CCN(c4ccc(C(C)=O)cc4[N+](=O)[O-])CC3)[nH]n2)cc1 | 20.5 | 27.1 | 29.4 | 35.4 | 5.7 | x
Cc1ccc(-c2nnc(N3CCC(C)CC3)c3ccccc23)cc1 | 52.6* | 4.1 | 13.8 | -25.3 | -16.5 | 69.0*
COC(=O)C1(Cc2cc(-c3ccc(OC)cc3OC)no2)CCN(C(=O)OC(C)(C)C)CC1 | 17.8 | 0.9 | 4.5 | 2.3 | 26.5 | x
C/C(N)=C(/C#N)C(=O)CSc1nc2ccccc2c(=O)n1Cc1ccc(C)cc1 | 57.2* | 3.4 | 18.5 | 29.2 | -0.3 | 34.9
COc1cccc(/C(C)=N/Nc2ccc(S(=O)(=O)N3CCCCC3)cn2)c1 | 51.5* | 3.2 | 39.1 | 26.6 | x | 44.0*
O=S(=O)(Cc1ccc(Cl)cc1)Nc1ccc2c(c1)OCO2 | 59.2* | 34.1 | 38.4 | 35.5 | 38.0 | 48.6*
CCOC(=O)C1CCCN(C(=O)CCCn2c(=O)c3cccn3c3cccnc32)C1 (centres undefined) | 15.6 | 8.7 | 11.5 | 25.8 | -5.2 | x
CSc1ccccc1C(=O)OCC(=O)NC1CCS(=O)(=O)C1 (centres undefined) | 10.9 | 3.7 | 2.8 | -3.7 | 9.4 | x
CC1CCCCN1C(=O)c1cc(-c2ccc3c(c2)OCO3)on1 (centres undefined) | 92.0* | 28.7 | -4.4 | -8.9 | 29.0 | 27.8
Cc1ccc(NC(=O)/C(C#N)=C(\N)C(Cl)(Cl)Cl)nc1 | 70.6* | 4.6 | 39.7 | 16.7 | -1.6 | 71.4*
CCOc1ccc2oc(C(=O)Nc3ccc4c(c3)OCO4)c(C)c2c1 | 95.3* | 32.8 | 11.9 | -5.8 | 21.8 | 17.2
O=C(NC(=S)Nc1ncc(Br)cc1Br)c1ccccc1 | 31.4 | 20.6 | 16.6 | 8.6 | -5.3 | x
Cc1cc(C)nc(SCC(=O)c2cc3ccccc3oc2=O)n1 | 50.4* | 1.4 | 21.5 | 16.0 | -5.8 | 42.8*
CCOC(=O)c1c(-c2ccc(C)o2)csc1NC(=O)CN1CCOCC1 | 0.5 | 17.6 | 18.5 | 17.2 | -24.1 | x
CCn1cc(CN2CCC(n3nccc3NC(=O)c3ccccc3C)CC2)cn1 | -2.1 | 16.6 | 2.8 | 3.4 | 7.8 | x
